This is part of a sample that, as a whole, favours compounds with a hit. Of some 79,000 tested, about 15% had one in any assay. Activity calls are given as the source filed them. Rule as the data show it: active = growth inhibition above about 70%; inactive = the rest.
Columns and labels:
[1] = NCI Yeast Anticancer Drug Screen. Data for the rad52 strain (AID 147);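 also: 0% = growth of vehicle-treated control cultures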; settings: S. cerevisiae rad52 mutant growth inhibition, stronger effect = higher value
Outline: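 Read-out: growth inhibition versus vehicle-treated controls. Cells were a DNA repair-deficient yeast strain treated with compounds.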

[2] = NCI Yeast Anticancer Drug Screen. Data for the wt1 strain (AID 149);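 also: 0% = growth of vehicle-treated wt1 cultures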; settings: S. cerevisiae wt1 strain (SPY 50644) growth inhibition, stronger effect = higher value
Outline: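 Each compound is tested on wt1 yeast and the loss of growth versus vehicle gives the inhibition value.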

[3] = NCI Yeast Anticancer Drug Screen. Data for the rad50EPP+ strain (AID 151);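 also: 0% = growth of vehicle-treated control cultures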; settings: S. cerevisiae rad50 mutant strain, stronger effect = higher value
Outline: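 Growth inhibition read against vehicle controls in rad50EPP+ yeast, a strain altered in DNA damage repair, after compound exposure.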

[4] = NCI Yeast Anticancer Drug Screen. Data for the mgt1 strain (AID 153); settings: S. cerevisiae mgt1 mutant growth inhibition, stronger effect = higher value
Outline: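 mgt1 yeast grown with test compound; read-out is growth inhibition versus vehicle-treated cultures.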

[5] = NCI Yeast Anticancer Drug Screen. Data for the rad50 strain (AID 155);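 also: 0% = growth of vehicle-only cultures of the same strain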; settings: S. cerevisiae rad50 strain growth inhibition, stronger effect = higher value
Outline: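 Vehicle-treated cultures provide the reference for the growth inhibition reported for compound-exposed, repair-deficient yeast.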

[6] = NCI Yeast Anticancer Drug Screen. Data for the mec2-1 strain (AID 157); settings: S. cerevisiae mec2-1 strain, stronger effect = higher value
Outline: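 Yeast mec2-1 mutant treated with compound. Readout: growth inhibition vs vehicle controls.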

[7] = NCI Yeast Anticancer Drug Screen. Data for the sgs1 mgt1 strain (AID 161);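 also: 0% = growth of cultures given vehicle only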; settings: S. cerevisiae sgs1 mgt1 strain, stronger effect = higher value
Outline: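 Inhibition of yeast growth, normalised to vehicle-treated controls, is reported for a strain bearing genetic alterations in DNA damage repair.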

[8] = NCI Yeast Anticancer Drug Screen. Data for the CLN2oe strain (AID 163);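 also: 0% = growth of vehicle-only control cultures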; settings: S. cerevisiae CLN2oe strain, stronger effect = higher value
Outline: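 Read-out: yeast growth inhibition, expressed relative to vehicle-only controls. The strain bears an engineered cell-cycle alteration.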

[9] = NCI Yeast Anticancer Drug Screen. Data for the cln2 rad14 strain (AID 165);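 also: 0% = growth equal to vehicle treated cultures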; settings: S. cerevisiae cln2 rad14 strain, stronger effect = higher value
Outline: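 cln2 rad14 yeast strain; compound exposure; growth inhibition read vs vehicle controls.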

[10] = NCI Yeast Anticancer Drug Screen. Data for the bub3 strain (AID 167); settings: S. cerevisiae bub3 mutant strain, stronger effect = higher value
Outline: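 Mutant yeast screening strain plus compound; vehicle-treated cultures serve as the 0% inhibition reference.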

[11] = NCI Yeast Anticancer Drug Screen. Data for the wt2 strain (AID 169); settings: S. cerevisiae wt2 strain growth inhibition, stronger effect = higher value
Outline: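 Read-out: growth inhibition versus vehicle-treated control cultures after compound exposure of the yeast strain.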

[12] = NCI Yeast Anticancer Drug Screen. Data for the mlh1 strain (AID 171);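 also: 0% = growth of vehicle-treated control cultures of the same strain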; settings: S. cerevisiae mlh1 strain growth inhibition, stronger effect = higher value
Outline: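 Read-out: growth inhibition versus vehicle controls. Strain: engineered yeast with a defined DNA repair or cell cycle defect, compound-treated.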

[13] = NCI Yeast Anticancer Drug Screen. Data for the sgs1 strain (AID 173);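 also: 0% = growth of vehicle-only control cultures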; settings: S. cerevisiae sgs1 mutant, stronger effect = higher value
Outline: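 Read-out: yeast growth inhibition relative to vehicle controls, following compound exposure of a strain with a defined DNA repair/cell cycle alteration.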

[14] = NCI Yeast Anticancer Drug Screen. Data for the mlh1 rad18 strain (AID 175); settings: S. cerevisiae mlh1 rad18 strain growth inhibition, stronger effect = higher value
Outline: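 Yeast w/ defined DNA-repair lesions; compound exposure; growth vs vehicle controls → % inhibition.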

[15] = NCI Yeast Anticancer Drug Screen. Data for the rad18 strain (AID 177); settings: S. cerevisiae rad18 mutant growth inhibition, stronger effect = higher value
Outline: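 Readout: growth inhibition vs vehicle controls. Cells: genetically altered yeast strain, DNA repair defect.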

[16] = NCI Yeast Anticancer Drug Screen. Data for the rad14 strain (AID 159);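 also: 0% = growth of vehicle-treated control cultures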; settings: S. cerevisiae rad14 strain growth inhibition, stronger effect = higher value
Outline: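 Inhibition of growth is reported for a repair-deficient yeast mutant following compound treatment, calculated relative to cultures that received vehicle.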

[17] = at 5.0 µM (retest, dose inferred, filed as 0.5)
[18] = at 50.0 µM (retest, dose inferred, filed as 5.0)

Measured: growth inhibition

CCC(C)(c1ccc(O)c(C)c1)c1ccc(O)c(C)c1
inactive: [1]; at 1.2 µM -36% | [1]; at 3.7 µM -19% | [1]; at 11.0 µM 42% | [2]; at 1.2 µM -17% | [2]; at 3.7 µM -23% | [2]; at 11.0 µM 29% | [3]; at 1.2 µM -31% | [3]; at 3.7 µM -38% | [3]; at 11.0 µM -43% | [3]; at 33.0 µM -41% | [3]; at 100.0 µM 12% | [4]; at 1.2 µM -49% | [4]; at 3.7 µM -39% | [4]; at 11.0 µM 14% | [5]; at 1.2 µM -30% | [5]; at 3.7 µM -28% | [5]; [17] 40% | [5]; at 11.0 µM 52% | [6]; at 1.2 µM -66% | [6]; at 3.7 µM -45% | [6]; [17] 42% | [6]; at 11.0 µM 43% | [7]; [17] -3% | [8]; at 1.2 µM -36% | [8]; at 3.7 µM -28% | [8]; at 11.0 µM 45% | [10]; at 1.2 µM -27% | [10]; at 3.7 µM -13% | [10]; [17] 13% | [10]; at 11.0 µM 47% | [11]; at 1.2 µM -33% | [11]; at 3.7 µM -31% | [11]; at 11.0 µM 45% | [12]; at 1.2 µM -45% | [12]; at 3.7 µM -43% | [12]; at 11.0 µM 42% | [13]; at 1.2 µM -32% | [13]; at 3.7 µM -25% | [13]; at 11.0 µM 39% | [14]; [17] 30% | [15]; at 1.2 µM -55% | [15]; at 3.7 µM -38% | [15]; at 11.0 µM 30%
active: [1]; at 33.0 µM 98% | [1]; at 100.0 µM 98% | [2]; at 33.0 µM 98% | [2]; at 100.0 µM 99% | [4]; at 33.0 µM 97% | [4]; at 100.0 µM 99% | [5]; at 33.0 µM 97% | [5]; [18] 87% | [5]; at 50.0 µM 92% | [5]; at 100.0 µM 97% | [6]; at 33.0 µM 98% | [6]; [18] 90% | [6]; at 50.0 µM 93.3% | [6]; at 100.0 µM 98% | [7]; [18] 98% | [7]; at 50.0 µM 93.8% | [8]; at 33.0 µM 97% | [8]; at 100.0 µM 98% | [9]; [17] 81% | [9]; [18] 100% | [9]; at 50.0 µM 92.7% | [10]; at 33.0 µM 97% | [10]; [18] 99% | [10]; at 50.0 µM 92.2% | [10]; at 100.0 µM 98% | [11]; at 33.0 µM 98% | [11]; at 100.0 µM 99% | [12]; at 33.0 µM 91% | [12]; at 100.0 µM 98% | [13]; at 33.0 µM 97% | [13]; at 100.0 µM 98% | [14]; [18] 91% | [14]; at 50.0 µM 92.2% | [15]; at 33.0 µM 97% | [15]; at 100.0 µM 98%

CC1=CCC(C(C)(C)c2ccc(O)cc2)CC1 (stereo unspecified)
active: [1]; at 33.0 µM 96% | [1]; at 100.0 µM 97% | [2]; at 33.0 µM 97% | [2]; at 100.0 µM 98% | [3]; at 100.0 µM 78% | [4]; at 33.0 µM 97% | [4]; at 100.0 µM 97% | [5]; at 33.0 µM 96% | [5]; at 50.0 µM 91.8% | [5]; at 100.0 µM 97% | [6]; at 33.0 µM 93% | [6]; [18] 73% | [6]; at 50.0 µM 93.5% | [6]; at 100.0 µM 98% | [16]; at 33.0 µM 97% | [16]; at 100.0 µM 98% | [8]; at 33.0 µM 97% | [8]; at 100.0 µM 97% | [9]; [18] 98% | [10]; at 33.0 µM 96% | [10]; [18] 97% | [10]; at 100.0 µM 97% | [11]; at 33.0 µM 93% | [11]; at 100.0 µM 97% | [12]; at 33.0 µM 96% | [12]; at 100.0 µM 98% | [13]; at 33.0 µM 96% | [13]; at 100.0 µM 97% | [14]; at 50.0 µM 91.8% | [15]; at 33.0 µM 96% | [15]; at 100.0 µM 97%
inactive: [1]; at 1.2 µM 4% | [1]; at 3.7 µM -12% | [1]; at 11.0 µM -11% | [2]; at 1.2 µM -16% | [2]; at 3.7 µM -18% | [2]; at 11.0 µM -39% | [3]; at 1.2 µM -10% | [3]; at 3.7 µM -4% | [3]; at 11.0 µM -25% | [3]; at 33.0 µM 27% | [4]; at 1.2 µM 35% | [4]; at 3.7 µM 10% | [4]; at 11.0 µM -23% | [5]; at 1.2 µM -6% | [5]; at 3.7 µM -8% | [5]; [17] 35% | [5]; at 11.0 µM -26% | [5]; [18] 65% | [6]; at 1.2 µM -20% | [6]; at 3.7 µM -19% | [6]; [17] 52% | [6]; at 11.0 µM -40% | [16]; at 1.2 µM -8% | [16]; at 3.7 µM -18% | [16]; at 11.0 µM -39% | [8]; at 1.2 µM 15% | [8]; at 3.7 µM 19% | [8]; at 11.0 µM -17% | [9]; [17] 37% | [10]; at 1.2 µM 7% | [10]; at 3.7 µM 4% | [10]; [17] 39% | [10]; at 11.0 µM -4% | [11]; at 1.2 µM -41% | [11]; at 3.7 µM -24% | [11]; at 11.0 µM -44% | [12]; at 1.2 µM 10% | [12]; at 3.7 µM 9% | [12]; at 11.0 µM -10% | [13]; at 1.2 µM 2% | [13]; at 3.7 µM -17% | [13]; at 11.0 µM -28% | [14]; [17] 32% | [14]; [18] 63% | [15]; at 1.2 µM -6% | [15]; at 3.7 µM -7% | [15]; at 11.0 µM -5%

Source: PubChem BioAssay (NCI)
